# Only a selection was taken, and the strongest signals are over-represented in it overall.
# Tests used:
# Experiment in all cases: glycan array binding signal (z-score within array); higher = stronger binding
# Conditions in all cases: glycan notation: IUPAC condensed, linker removed
# [1] = biological target: GalNAc(b1-3)Gal(a1-4)Gal(b1-4)GlcNAc
# Procedure, shortened: (§1)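 Glycan array data came from 3228 arrays in the Consortium for Functional Glycomics database, and only arrays with an available protein sequence were kept. Glycan names were put into IUPAC-condensed notation, and columns mapping to the same glycan were averaged. The binding signal is a within-array Z-score, averaged across arrays of one protein sequence run at different concentrations or buffers and across linkers. A negative Z-score can be read as non-binding.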
# [2] = biological target: GalNAc(b1-3)Gal(a1-6)Gal(b1-4)Glc
# Procedure, shortened: as §1
# [3] = biological target: Glc(a1-4)Glc(a1-4)Glc(a1-4)Glc
# Procedure, shortened: as §1
# [4] = biological target: GlcNAc(a1-4)Gal(b1-4)GlcNAc(b1-3)Gal(b1-4)GlcNAc(b1-3)Gal(b1-4)GlcNAc
# Procedure, shortened: as §1
# GlcNAc(b1-3)Gal = biological target: GlcNAc(b1-3)Gal
# Procedure, shortened: as §1
# GlcNAc(b1-3)Gal(b1-4)Glc = biological target: GlcNAc(b1-3)Gal(b1-4)Glc
# Procedure, shortened: as §1
# [5] = biological target: GlcNAc(b1-3)Gal(b1-4)GlcNAc
# Procedure, shortened: as §1
# [6] = biological target: GlcNAc(b1-3)Gal(b1-4)GlcNAc(b1-3)Gal(b1-4)GlcNAc(b1-2)[GlcNAc(b1-3)Gal(b1-4)GlcNAc(b1-3)Gal(b1-4)GlcNAc(b1-6)]Man(a1-6)[GlcNAc(b1-3)Gal(b1-4)GlcNAc(b1-3)Gal(b1-4)GlcNAc(b1-2)Man(a1-3)]Man(b1-4)GlcNAc(b1-4)[Fuc(a1-6)]GlcNAc
# Procedure, shortened: as §1
# [7] = biological target: GlcNAc(b1-3)Gal(b1-4)GlcNAc(b1-3)Gal(b1-4)GlcNAc(b1-3)Gal(b1-4)GlcNAc(b1-2)[GlcNAc(b1-3)Gal(b1-4)GlcNAc(b1-3)Gal(b1-4)GlcNAc(b1-3)Gal(b1-4)GlcNAc(b1-6)]Man(a1-6)[GlcNAc(b1-3)Gal(b1-4)GlcNAc(b1-3)Gal(b1-4)GlcNAc(b1-3)Gal(b1-4)GlcNAc(b1-2)Man(a1-3)]Man(b1-4)GlcNAc(b1-4)[Fuc(a1-6)]GlcNAc
# Procedure, shortened: as §1
# [8] = biological target: GlcNAc(b1-3)Gal(b1-4)GlcNAc(b1-3)Gal(b1-4)GlcNAc(b1-3)Gal(b1-4)GlcNAc(b1-3)Gal(b1-4)GlcNAc(b1-2)[GlcNAc(b1-3)Gal(b1-4)GlcNAc(b1-3)Gal(b1-4)GlcNAc(b1-3)Gal(b1-4)GlcNAc(b1-3)Gal(b1-4)GlcNAc(b1-6)]Man(a1-6)[GlcNAc(b1-3)Gal(b1-4)GlcNAc(b1-3)Gal(b1-4)GlcNAc(b1-3)Gal(b1-4)GlcNAc(b1-3)Gal(b1-4)GlcNAc(b1-2)Man(a1-3)]Man(b1-4)GlcNAc(b1-4)[Fuc(a1-6)]GlcNAc
# Procedure, shortened: as §1
# [9] = biological target: GlcNAc(b1-4)GlcNAc(b1-4)GlcNAc
# Procedure, shortened: as §1
# [10] = biological target: GlcNAc(b1-6)Gal(b1-4)GlcNAc
# Procedure, shortened: as §1
# Kdn(a2-6)Gal(b1-4)GlcNAc = biological target: Kdn(a2-6)Gal(b1-4)GlcNAc
# Procedure, shortened: as §1
# [11] = biological target: Man(a1-2)Man(a1-6)[Man(a1-3)]Man(a1-6)[Man(a1-2)Man(a1-2)Man(a1-3)]Man(b1-4)GlcNAc(b1-4)GlcNAc
# Procedure, shortened: as §1
# Man(a1-6)Man = biological target: Man(a1-6)Man
# Procedure, shortened: as §1
# [12] = biological target: Neu5Ac(a2-3)Gal(b1-3)GlcNAc(b1-2)Man
# Procedure, shortened: as §1
# [13] = biological target: Neu5Ac(a2-3)Gal(b1-3)[GlcNAc(b1-6)]GalNAc
# Procedure, shortened: as §1
# [14] = biological target: Neu5Ac(a2-3)Gal(b1-3)[Neu5Ac(a2-6)]GlcNAc(b1-3)[Fuc(a1-3)[Gal(b1-4)]GlcNAc(b1-6)]Gal(b1-4)Glc
# Procedure, shortened: as §1
# [15] = biological target: Neu5Ac(a2-3)Gal(b1-3)]Neu5Ac(a2-3)Gal(b1-4)]GlcNAc
# Procedure, shortened: as §1
# [16] = biological target: Neu5Ac(a2-3)Gal(b1-4)GlcNAc(b1-3)Gal(b1-4)GlcNAc(b1-3)Gal(b1-4)GlcNAc
# Procedure, shortened: as §1
# [17] = biological target: Neu5Ac(a2-3)Gal(b1-4)GlcNAc(b1-3)Gal(b1-4)[Fuc(a1-3)]GlcNAc
# Procedure, shortened: as §1
# [18] = biological target: Neu5Ac(a2-3)Gal(b1-4)[Fuc(a1-3)]GlcNAc(b1-3)GalNAc
# Procedure, shortened: as §1
# [19] = biological target: Neu5Ac(a2-3)[GalNAc(b1-4)]Gal(b1-4)Glc
# Procedure, shortened: as §1
# Neu5Ac(a2-6)Gal(b1-4)Glc = biological target: Neu5Ac(a2-6)Gal(b1-4)Glc
# Procedure, shortened: as §1
# [20] = biological target: Neu5Ac(a2-6)Gal(b1-4)GlcNAc
# Procedure, shortened: as §1
# [21] = biological target: Neu5Ac(a2-6)Gal(b1-4)GlcNAc(b1-3)Gal(b1-4)GlcNAc
# Procedure, shortened: as §1
# [22] = biological target: Neu5Ac(a2-6)Gal(b1-4)GlcNAc(b1-3)Gal(b1-4)GlcNAc(b1-3)Gal(b1-4)GlcNAc(b1-2)Man(a1-3)[Neu5Ac(a2-6)Gal(b1-4)GlcNAc(b1-3)Gal(b1-4)GlcNAc(b1-3)Gal(b1-4)GlcNAc(b1-2)Man(a1-6)]GalNAc
# Procedure, shortened: as §1
# Neu5Ac(a2-6)GalNAc = biological target: Neu5Ac(a2-6)GalNAc
# Procedure, shortened: as §1
# [23] = biological target: Neu5Ac(a2-8)Neu5Ac(a2-8)Neu5Ac(a2-8)Neu5Ac(a2-3)[GalNAc(b1-4)]Gal(b1-4)Glc
# Procedure, shortened: as §1
# Neu5Ac(b2-6)GalNAc = biological target: Neu5Ac(b2-6)GalNAc
# Procedure, shortened: as §1
# [24] = biological target: Neu5Gc(a2-3)Gal(b1-4)GlcNAc(b1-3)Gal(b1-4)GlcNAc(b1-2)Man(a1-3)[Neu5Gc(a2-3)Gal(b1-4)GlcNAc(b1-3)Gal(b1-4)GlcNAc(b1-2)Man(a1-6)]Man(b1-4)GlcNAc(b1-4)GlcNAc
# Procedure, shortened: as §1
# [25] = biological target: Neu5Gc(a2-8)Neu5Gc(a2-3)Gal(b1-4)GlcNAc
# Procedure, shortened: as §1
binder,measurement,setting,value
Epa19 (Candida glabrata) (protein) MGSSHHHHHHSSGLVPRGSHMASSKDPTRFPIGCSPQVLKTQPGLAVKLYSYGHPVPGCSYITYQYPDFPRSGYKKERKLADITGVNGKIDIDLKPNDPCRVLTGHLPSNYNYPDTLTYTNFTMILYGYFQPKVTGYHTFNLEADDLLFMNLGAGNAFDCCKAESTLDNFGNYQSYSLWGSDYAKANITVFLVSGVYYPIRLFYVNRDNNAVIDFSFTTEFDKEKVHDFTSYFFSASDGEQCPGSV,glycan array binding signal (z-score),[1],-0.192
same,glycan array binding signal (z-score),[2],-0.525
same,glycan array binding signal (z-score),[3],0.084
same,glycan array binding signal (z-score),[4],-0.551
same,glycan array binding signal (z-score),GlcNAc(b1-3)Gal,-1.24
same,glycan array binding signal (z-score),GlcNAc(b1-3)Gal(b1-4)Glc,-0.077
same,glycan array binding signal (z-score),[5],-0.29
same,glycan array binding signal (z-score),[6],3.06
same,glycan array binding signal (z-score),[7],2.24
same,glycan array binding signal (z-score),[8],2.39
same,glycan array binding signal (z-score),[9],-0.295
same,glycan array binding signal (z-score),[10],0.368
same,glycan array binding signal (z-score),Kdn(a2-6)Gal(b1-4)GlcNAc,-0.099
same,glycan array binding signal (z-score),[11],-0.373
same,glycan array binding signal (z-score),Man(a1-6)Man,0.479
same,glycan array binding signal (z-score),[12],-1.47
same,glycan array binding signal (z-score),[13],-0.681
same,glycan array binding signal (z-score),[14],-0.06
same,glycan array binding signal (z-score),[15],1.09
same,glycan array binding signal (z-score),[16],0.026
same,glycan array binding signal (z-score),[17],-0.678
same,glycan array binding signal (z-score),[18],3.04
same,glycan array binding signal (z-score),[19],0.603
same,glycan array binding signal (z-score),Neu5Ac(a2-6)Gal(b1-4)Glc,-0.768
same,glycan array binding signal (z-score),[20],-0.869
same,glycan array binding signal (z-score),[21],-1.3
same,glycan array binding signal (z-score),[22],3.53
same,glycan array binding signal (z-score),Neu5Ac(a2-6)GalNAc,-0.465
same,glycan array binding signal (z-score),[23],-0.059
same,glycan array binding signal (z-score),Neu5Ac(b2-6)GalNAc,-0.238
same,glycan array binding signal (z-score),[24],-0.264
same,glycan array binding signal (z-score),[25],-0.386
